# Experimental data taken from PubChem BioAssay.
# Tests used:
# [1] = test system: Human papillomavirus type 1a protein E7 (residues 44-93); experiment: small molecules binding HPV E7 44-93 – biochemical, small-molecule microarray, residues 44-93, 635 nm fluorescence, primary screen (AID 1108); conditions: fluorescence 635 nm, higher = more signal;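 further: E7 fragment applied at 1 µg/mL in TBST for 1 h at 4 C; score combines spot fluorescence with its signal to noise ratio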
# [2] = hepatitis C replication reporter changes, two-sided – Huh7 cells, luciferase reporter, HCV replication inhibitor project, primary screen (AID 1109); conditions: Huh7 HCV replicon luciferase reporter, 48 h; higher = more signal;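 further: huh7 hepatoma cells harbouring a luciferase neomycin HCV replicon reporter; luciferase luminescence as measure of HCV replicon replication; test concentration not given here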
# [3] = target: Left-right determination factor 2 (Homo sapiens) (UniProt O00292); experiment: small molecules binding LEFTY2 protein – biochemical, small-molecule microarray, 635 nm fluorescence scan, primary screen (AID 1110); conditions: higher = more signal
# [4] = target: Calmodulin-1 (Homo sapiens) (UniProt P0DP23); experiment: small molecules binding calmodulin-1 with EGTA – biochemical, small-molecule microarray, Cy5-labelled CALM1, profiling panel (AID 1111); conditions: Cy5-CALM1 binding fluorescence, higher = more signal;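 further: labelled calmodulin applied in Tris saline Tween buffer holding calcium plus EGTA and DTT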
# [5] = target: Calmodulin-1 (Homo sapiens) (UniProt P0DP23); experiment: small molecules binding Ca-loaded calmodulin-1 – biochemical, small-molecule microarray, Cy5-labelled CALM1, plus calcium, artefact control for SMM control-protein annotation, profiling panel (AID 1112); conditions: Cy5-CALM1 binding fluorescence, higher = more signal;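 further: score merges spot fluorescence with signal to noise from triplicate slides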
# [6] = probe aWnt5a binding to arrayed compounds – biochemical, biotinylated probe, 635/667 nm fluorescence, primary screen (AID 1113); conditions: small-molecule microarray, higher = more signal;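 further: score merges 667 nm fluorescence intensity with signal-to-noise per printed feature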
# [7] = probe aShh binding to arrayed compounds – biochemical, biotinylated probe, 635/667 nm fluorescence, primary screen (AID 1114); conditions: small-molecule microarray, higher = more signal;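 further: probe is biotin-labelled aShh protein from a stem cell growth factor screen; measures binding of labelled protein to compounds printed on the slide; score merges feature fluorescence at 667 nm with signal-to-noise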
# [8] = probe aNog binding to arrayed compounds – biochemical, biotinylated probe, 635/667 nm fluorescence, primary screen (AID 1115); conditions: small-molecule microarray, higher = more signal;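 further: probe is biotinylated aNog protein used at 0.15 µg/mL for 1 h at 4 C; z-score combines 667 nm fluorescence of each spot with its signal to noise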
# [9] = target: Torsin-1A-interacting protein 1 (Homo sapiens) (UniProt Q5JTV8); experiment: compound microarray binding of lysate hLAP1 – cell lysate, small-molecule microarray, COS7 lysate, 635/667 nm fluorescence, primary screen (AID 1116); conditions: 635 nm fluorescence, higher = more signal
# [10] = target: Alpha-bungarotoxin (Bungarus multicinctus) (UniProt P60615); experiment: compounds binding labelled alpha-BTX control protein – biochemical, small-molecule microarray, Alexa647 label, 635/667 nm fluorescence, artefact control for SMM control protein annotation, profiling panel (AID 1117); conditions: alpha-BTX-A647 binding fluorescence, higher = more signal
# Chain of Alpha-bungarotoxin (Bungarus multicinctus) (P60615 whole entry, looked up): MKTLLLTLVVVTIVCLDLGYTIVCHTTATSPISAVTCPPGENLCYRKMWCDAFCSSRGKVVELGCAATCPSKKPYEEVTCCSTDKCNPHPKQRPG
# Chain of Torsin-1A-interacting protein 1 (Homo sapiens) (Q5JTV8 whole entry, looked up): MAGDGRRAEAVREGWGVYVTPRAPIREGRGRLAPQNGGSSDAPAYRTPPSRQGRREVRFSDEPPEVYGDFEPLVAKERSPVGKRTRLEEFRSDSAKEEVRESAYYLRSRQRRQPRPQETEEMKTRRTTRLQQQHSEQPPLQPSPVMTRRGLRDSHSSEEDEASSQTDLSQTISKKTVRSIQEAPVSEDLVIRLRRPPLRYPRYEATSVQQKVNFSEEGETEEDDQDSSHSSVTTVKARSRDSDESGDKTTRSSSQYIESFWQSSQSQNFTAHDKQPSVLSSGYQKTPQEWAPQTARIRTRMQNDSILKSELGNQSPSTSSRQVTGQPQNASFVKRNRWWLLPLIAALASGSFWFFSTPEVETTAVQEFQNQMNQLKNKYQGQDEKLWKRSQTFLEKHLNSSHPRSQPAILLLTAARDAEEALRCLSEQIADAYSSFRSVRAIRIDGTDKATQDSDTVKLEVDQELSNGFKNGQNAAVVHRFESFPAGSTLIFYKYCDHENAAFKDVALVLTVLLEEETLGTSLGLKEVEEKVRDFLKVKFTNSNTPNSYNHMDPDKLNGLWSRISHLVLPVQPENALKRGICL
# Chain of Left-right determination factor 2 (Homo sapiens) (O00292 whole entry, looked up): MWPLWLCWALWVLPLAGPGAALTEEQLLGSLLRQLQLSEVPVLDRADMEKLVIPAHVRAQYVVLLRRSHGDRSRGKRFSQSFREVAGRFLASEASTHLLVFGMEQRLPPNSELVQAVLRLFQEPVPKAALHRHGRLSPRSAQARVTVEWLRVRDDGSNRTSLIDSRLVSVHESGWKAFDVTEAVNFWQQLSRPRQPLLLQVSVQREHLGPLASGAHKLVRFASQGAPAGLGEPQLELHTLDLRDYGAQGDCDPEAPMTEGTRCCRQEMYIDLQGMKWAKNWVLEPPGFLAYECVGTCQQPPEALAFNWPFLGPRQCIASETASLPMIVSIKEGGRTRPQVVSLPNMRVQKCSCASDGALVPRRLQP
Compound,composite z-score [1],z-score [2],composite z-score [3],composite z-score [4],composite z-score [5],composite z-score [6],composite z-score [7],composite z-score [8],composite z-score [9],composite z-score [10]
C=CCNC(=O)[C@@H]1[C@H]2C(=O)O[C@H](c3ccccc3)[C@H](c3ccccc3)N2[C@H](c2ccc(O)cc2)[C@@]12C(=O)Nc1ccc(C#CC3=CCCCC3)cc12,1.44,-2.61,0.385,1.1,0.683,0.171,1.85,2.03,1.58,1.9
O=C1C2C=CC(C(O)C3CCCCC3)N(Nc3ccccc3F)C2C(=O)N1c1ccccc1 (stereo not given),1.45,-1.49,0.135,2.06,1,0.0993,-0.0054,-0.0116,1.27,2.4
[N-]=[N+]=NCc1ccccc1[C@H]1OC(c2ccc(OCCCO)cc2)=N[C@@]1(CCS(=O)(=O)c1ccccc1)C(=O)O,0.746,-1.98,-0.266,0.461,-0.331,-0.15,-0.156,-0.246,0.703,-0.553
COc1cc2c(cc1O)C(C)N(Cc1sc3ccccc3c1Cl)CC2 (stereo not given),-1.91,-0.728,-1.41,1.23,0.869,-0.117,0.075,0.426,-0.216,0.201
O=C1OCC=C[C@H]2OC34C=CCN(Cn5nnc6ccccc65)C(=O)[C@H]3N(CCO)C(=O)[C@@H]4[C@@H]12 (stereo not given in full),0.316,-0.105,-1.41,-0.157,0.62,-0.148,-0.0192,0.0963,-0.0193,-2.05
COc1ccc(CCNC(=O)[C@@]2(C)c3ccccc3C(=O)N(Cc3ccc(OC(F)(F)F)cc3)[C@H]2c2ccc(CO)cc2)cc1,1.06,-1.84,0.243,-0.717,-0.944,0.0148,0.0181,-0.737,0.986,1.04
CC[C@@H](O[Si](C#C[Si](C(C)C)(C(C)C)C(C)C)(C(C)C)C(C)C)c1cn([C@H](C)c2ccccc2)nn1,0.818,-0.772,0.435,-0.273,-0.0786,-0.0758,0.0637,-0.28,0.651,0.188
O=C1C2C=CC(C(O)C3CC=CCC3)N(Nc3ccc([N+](=O)[O-])cc3)C2C(=O)N1c1ccccc1 (stereo not given),0.34,0.276,0.485,1.76,-0.0685,0.22,0.262,1.39,1.75,1.87
COCCOC(=O)N1C(=O)[C@@]2(c3cc(C#CCC(C(=O)OC)C(=O)OC)ccc31)[C@H](C(=O)N1CCc3cc(OC)c(OC)cc3C1)[C@H]1C(=O)O[C@H](c3ccccc3)[C@H](c3ccccc3)N1[C@@H]2c1ccccc1OCCO,1.36,-1.61,1.07,0.965,-0.226,-0.0125,1.57,-0.512,1.03,0.774
COCCOC(=O)N1C(=O)[C@@]2(c3cc(C#CCNC(N)=O)ccc31)[C@H](C(=O)Nc1nc3ccccc3s1)[C@H]1C(=O)O[C@H](c3ccccc3)[C@H](c3ccccc3)N1[C@@H]2c1ccc(O)cc1,1.2,-1.21,0.23,0.68,0.575,-0.124,0.0483,-0.314,0.618,1.6
CN1C(=O)C2C=CC(C(O)c3cccs3)N(N(c3ccccc3)c3ccccc3)C2C1=O (stereo not given),1.28,0.053,-0.632,1.07,0.831,0.143,0.131,-0.267,0.713,1.79
CC1CC/C=C\[C@H]2OC34C=CCN(C(C)C)C(=O)[C@H]3N(C(C)CO)C(=O)[C@@H]4C2C(=O)O1 (stereo not given in full),-0.607,-1.43,-0.334,-0.174,-0.824,-0.128,-0.304,-0.0381,0.0726,-0.215
O=C1O[C@H](c2ccccc2)[C@H](c2ccccc2)N2[C@H]1[C@@H](C(=O)N1CCCCCCC1)[C@]1(C(=O)Nc3ccc(C#CCCO)cc31)[C@H]2c1ccc(O)cc1,1.52,-0.637,1.69,3.02,1.75,1.62,2.01,0.939,5.54,4.23
O=C1O[C@H](c2ccccc2)[C@H](c2ccccc2)N2[C@H]1[C@@H](C(=O)Nc1nc3ccccc3s1)[C@]1(C(=O)Nc3ccccc31)[C@H]2c1ccccc1OCCO,1.39,-2.72,0.364,2.01,0.736,-0.0405,-0.0289,-0.501,2.27,1.69
COC(=O)C(CC#Cc1ccc2c(c1)[C@]1(C(=O)N2)[C@H](C(=O)N2CCCCCCC2)[C@H]2C(=O)O[C@H](c3ccccc3)[C@H](c3ccccc3)N2[C@@H]1c1ccc(OCCO)cc1)C(=O)OC,1.55,-1.57,1.76,3.07,1.68,1.63,3.53,3.7,6.05,4.36
COc1ccc(NN2C(C(O)c3ccccc3)C=CC3C(=O)N(C4CCCCC4)C(=O)C32)cc1 (stereo not given),1.45,-0.888,0.395,1.38,-0.15,0.0974,0.13,0.908,0.644,1.13
CC(C)C[C@@H]1NC(=O)[C@@H]2C[C@H](C(=O)NCCCCCCNC(=O)CS)[C@H](c3ccc(O)cc3)N2C1=O,1.48,0.388,0.734,1.06,0.152,-0.0495,-0.0211,0.693,0.469,1.76
CCOC(=O)C1=C[C@@H](C(C)(C)C)N(S(=O)(=O)c2ccc(C)cc2)[C@H]1c1ccc(OC)cc1,1.34,-2.36,0.535,1.49,0.577,0.0279,0.216,-0.397,1.97,1.14
CC(C)c1ccc(NN2C(C(O)C3CCCCC3)C=CC3C(=O)N(c4ccccc4)C(=O)C32)cc1 (stereo not given),0.324,-0.482,0.176,2.23,0.842,0.0219,-0.144,0.302,0.678,1.9
COC(=O)C(CC#Cc1ccc2c(c1)[C@]1(C(=O)N2)[C@H](c2ccccc2OCCO)N2[C@H](c3ccccc3)[C@H](c3ccccc3)OC(=O)[C@H]2[C@@H]1C(=O)N1CCN(c2ncccn2)CC1)C(=O)OC,1.37,-2.63,0.595,0.999,-0.154,-0.152,0.178,-0.158,0.664,0.876
COCCOC(=O)N1C(=O)[C@@]2(c3cc(C#CCNC(N)=O)ccc31)[C@H](c1ccccc1OCCO)N1[C@H](c3ccccc3)[C@H](c3ccccc3)OC(=O)[C@H]1[C@@H]2C(=O)N1CCCCCCC1,0.6,-1.84,0.621,1.47,0.716,0.14,0.31,-0.499,1.02,1.68
NCCCCCCNC(=O)[C@@H]1C[C@@H]2C(=O)NCC(=O)N2[C@@H]1c1cccc(OCCO)c1,1.3,-0.453,1.09,-0.115,0.293,0.14,0.0639,-0.077,0.95,0.872
COC(=O)C(CC#Cc1ccc2c(c1)[C@]1(C(=O)N2)[C@H](c2ccc(OCCO)cc2)N2[C@H](c3ccccc3)[C@H](c3ccccc3)OC(=O)[C@H]2[C@@H]1C(N)=O)C(=O)OC,1.41,-1.68,-0.584,0.627,-0.113,-0.156,-0.123,-0.14,-0.358,1.4
C=CC[C@]12N=C(c3ccc(OCCCO)cc3)O[C@H]1c1ccccc1N(CCC)C2=O,0.685,-1.99,0.546,0.117,-0.267,0.0344,0.187,0.993,1.46,0.666
C=CCOC(=O)[C@@H]1[C@H]2C(=O)O[C@H](c3ccccc3)[C@H](c3ccccc3)N2[C@H](c2ccc(OCCOC(=O)[C@H]3C[C@H]4C(=O)N[C@@H](CCCCN(C)C)C(=O)N4[C@H]3c3cccc(OCCO)c3)cc2)[C@@]12C(=O)Nc1ccccc12,0.313,-0.772,-1.19,0.12,0.177,-0.033,0.584,0.511,0.518,0.175
C=C(COC)/C(=C/C[C@@H](OC(C)=O)c1cccc(OCCO)c1)c1cnc2ccccc2c1,0.848,-1.73,0.754,-0.534,-0.593,0.0391,0.199,-0.0065,0.302,1.87
